For 13 molecules, composite z-score and z-score results are on record in PubChem BioAssay.

Assay [1] deals with Human papillomavirus type 1a protein E7 (residues 44-93). In words: HPV1a E7 fragment binders on microarrays, primary screen, biochemical, small-molecule microarray, residues 44-93, 635 nm fluorescence (AID 1108).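 Further: E7 fragment applied at 1 µg/mL in TBST for 1 h at 4 C; score combines spot fluorescence with its signal to noise ratio.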 To be noted: small-molecule microarray binding, fluorescence 635 nm; higher = more signal.
The nature of assay [2]: modulators of HCV replicon luciferase signal, primary screen, HCV replication inhibitor project, Huh7 cells, luciferase reporter (AID 1109).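 Further: huh7 hepatoma cells harbouring a luciferase neomycin HCV replicon reporter; luciferase luminescence as measure of HCV replicon replication; test concentration not given here.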 To be noted: 48 h, higher = more signal. For orientation: In antiviral work, replicon cells carry a viral genome segment that copies itself.
The target in assay [3] is Left-right determination factor 2 (Homo sapiens) (UniProt O00292). In words: LEFTY2 binders on small-molecule microarrays, primary screen, biochemical, small-molecule microarray, 635 nm fluorescence scan (AID 1110). Particulars: LEFTY2 binding, higher = more signal.
Assay [4] deals with Calmodulin-1 (Homo sapiens) (UniProt P0DP23). In words: CALM1 binders on microarrays, EGTA buffer, profiling panel, biochemical, small-molecule microarray, Cy5-labelled CALM1 (AID 1111).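 Further: labelled calmodulin applied in Tris saline Tween buffer holding calcium plus EGTA and DTT.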 To be noted: Cy5-CALM1 binding fluorescence, higher = more signal.
For assay [5] the target is unchanged. In words: calcium-bound CALM1 binders on microarrays, profiling panel, artefact control for SMM control-protein annotation, biochemical, small-molecule microarray, Cy5-labelled CALM1, plus calcium (AID 1112).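 Further: score merges spot fluorescence with signal to noise from triplicate slides.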 To be noted: Cy5-CALM1 binding fluorescence, higher = more signal.
Assay [6] can be described thus: small-molecule microarray binders of probe aWnt5a, primary screen, biochemical, biotinylated probe, 635/667 nm fluorescence (AID 1113).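 Further: score merges 667 nm fluorescence intensity with signal-to-noise per printed feature.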 Particulars: higher = more signal.
Assay [7] is described as follows: small-molecule microarray binders of probe aShh, primary screen, biochemical, biotinylated probe, 635/667 nm fluorescence (AID 1114).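 Further: probe is biotin-labelled aShh protein from a stem cell growth factor screen; measures binding of labelled protein to compounds printed on the slide; score merges feature fluorescence at 667 nm with signal-to-noise.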 To be noted: higher = more signal.
A short description of assay [8]: small-molecule microarray binders of probe aNog, primary screen, biochemical, biotinylated probe, 635/667 nm fluorescence (AID 1115).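 Further: probe is biotinylated aNog protein used at 0.15 µg/mL for 1 h at 4 C; z-score combines 667 nm fluorescence of each spot with its signal to noise.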 To be noted: higher = more signal.
Assay [9] addresses Torsin-1A-interacting protein 1 (Homo sapiens) (UniProt Q5JTV8). In words: LAP1 binders from COS7 cell lysate, primary screen, small-molecule microarray, 635/667 nm fluorescence (AID 1116). Particulars: COS7-hLAP1 lysate binding, 635 nm fluorescence, higher = more signal.
Assay [10] deals with Alpha-bungarotoxin (Bungarus multicinctus) (UniProt P60615). In words: alpha-bungarotoxin binders on microarray, profiling panel, artefact control for SMM control protein annotation, biochemical, small-molecule microarray, Alexa647 label, 635/667 nm fluorescence (AID 1117). Particulars: alpha-BTX-A647 binding fluorescence, higher = more signal.
Sequence of Alpha-bungarotoxin (Bungarus multicinctus) (P60615 whole entry, looked up): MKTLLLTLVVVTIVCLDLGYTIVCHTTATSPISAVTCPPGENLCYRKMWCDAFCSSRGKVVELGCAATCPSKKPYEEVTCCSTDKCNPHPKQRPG

Sequence of Left-right determination factor 2 (Homo sapiens) (O00292 whole entry, looked up): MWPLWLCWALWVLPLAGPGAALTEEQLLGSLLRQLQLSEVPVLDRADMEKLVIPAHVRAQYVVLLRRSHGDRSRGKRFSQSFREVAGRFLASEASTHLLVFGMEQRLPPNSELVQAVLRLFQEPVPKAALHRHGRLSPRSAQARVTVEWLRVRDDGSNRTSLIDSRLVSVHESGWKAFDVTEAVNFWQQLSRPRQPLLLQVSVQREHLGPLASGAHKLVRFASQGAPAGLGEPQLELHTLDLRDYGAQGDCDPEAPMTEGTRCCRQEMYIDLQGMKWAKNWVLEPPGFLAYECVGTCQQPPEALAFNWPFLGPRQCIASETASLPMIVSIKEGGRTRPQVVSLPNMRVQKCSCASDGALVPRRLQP
Sequence of Torsin-1A-interacting protein 1 (Homo sapiens) (Q5JTV8 whole entry, looked up): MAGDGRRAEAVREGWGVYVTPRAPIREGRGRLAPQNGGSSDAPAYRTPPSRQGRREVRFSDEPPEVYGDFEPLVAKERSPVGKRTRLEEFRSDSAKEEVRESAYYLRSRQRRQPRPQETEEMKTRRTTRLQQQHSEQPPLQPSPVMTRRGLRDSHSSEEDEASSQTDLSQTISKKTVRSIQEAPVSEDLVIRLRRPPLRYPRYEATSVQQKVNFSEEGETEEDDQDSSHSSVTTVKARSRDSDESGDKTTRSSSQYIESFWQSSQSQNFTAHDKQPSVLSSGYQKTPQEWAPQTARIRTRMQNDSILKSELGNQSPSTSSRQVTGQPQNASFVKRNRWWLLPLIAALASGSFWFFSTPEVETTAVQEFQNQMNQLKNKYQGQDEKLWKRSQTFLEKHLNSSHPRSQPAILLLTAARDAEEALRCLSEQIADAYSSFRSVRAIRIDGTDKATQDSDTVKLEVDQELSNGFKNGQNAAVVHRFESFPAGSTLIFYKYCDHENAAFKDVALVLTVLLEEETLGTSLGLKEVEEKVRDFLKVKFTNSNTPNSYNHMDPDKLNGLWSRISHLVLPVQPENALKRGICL

Consider `O=C(NCc1ccc(F)cc1)[C@H]1C[C@H]2C(=O)N3CCC[C@H]3C(=O)N2[C@H]1c1ccc(O)cc1`, for which the composite z-score was -0.512 in assay [1]; 0.124 in [3]; -0.178 in assay [4]; -0.386 in [5]; -0.176 in assay [6]; -0.366 in assay [7]. Also, the composite z-score was -0.344 in [8], 0.424 in [9] and -0.374 in assay [10]. Moreover, in assay [2], the z-score was 0.85.

Take `C=CCC(OC(C)=O)[C@@H]1[C@@H](N(Cc2cccc3ccccc23)C(=O)Cc2ccc(OC)cc2)c2cc(OCCCO)ccc2N1C(=O)c1ccc2ccccc2c1` (stereo not given in full): the composite z-score was 0.233 in assay [1]; 0.139 in assay [3]; 0.468 in [4]; -0.385 in assay [5]; -0.0398 in assay [6]; 0.138 in assay [7]. In addition, the composite z-score in [8] is -0.23; in assay [9], 0.119; in assay [10], 0.337. For the same molecule, the z-score in assay [2] is -0.922.

On to `C=CCOC(=O)[C@H]1[C@@H]2C(=O)O[C@@H](c3ccccc3)[C@@H](c3ccccc3)N2[C@@H](c2ccc(OCCOC(=O)[C@@H]3C[C@@H]4C(=O)N[C@@H](CCCC[N+](C)(C)C)C(=O)N4[C@@H]3c3ccc(O)cc3)cc2)[C@]12C(=O)Nc1ccc(I)cc12`, for which the composite z-score is 1.41 in assay [1]; 0.668 in [3]; 0.167 in [4]; -0.49 in [5]; 0.0324 in assay [6]; 0.203 in assay [7]. Besides, the figures for the composite z-score in assay [8], in assay [9] and in [10] were 1.06, 1.84 and 0.74, respectively. The z-score in assay [2] was -2.84.

With `Cc1ccc(S[C@]2(C(=O)NCCCN(C)C)CC(=O)N(Cc3ccccc3C(F)(F)F)[C@@H]2c2ccc(CO)cc2I)cc1`, the composite z-score in assay [1] was 0.545; in [3], -1.17; in [4], -0.252; in assay [5] it was 0.236; in assay [6], 0.264; in assay [7], -0.403. Further, the values for the composite z-score in [8], in assay [9] and in [10] were 1.27, 0.28 and -0.0365, respectively. The z-score in assay [2] is -2.37.

For `Cc1ccccc1C(O)C1C=CC2C(=O)N(c3ccccc3)C(=O)C2N1Nc1ccccc1` (stereo not given), the composite z-score was 0.0932 in assay [1]; 0.256 in assay [3]; 2.12 in [4]; 0.585 in assay [5]; 0.0437 in assay [6]; 0.108 in assay [7]. The figures for the composite z-score in [8], in [9] and in assay [10] were 0.189, 1.54 and 1.1, respectively. The molecule also registered a z-score in assay [2] of 1.31.

`CCCCC(O)C1C=CC2C(=O)N(c3ccccc3)C(=O)C2N1Nc1ccc([N+](=O)[O-])cc1` (stereo not given): the composite z-score in [1] is 1.39; in [3], 0.0256; in assay [4] it was 0.521; in assay [5], -0.118; in assay [6], 0.0324; in assay [7] it was 0.036. For the same molecule, the composite z-score was -0.343 in assay [8], 0.853 in [9] and 0.553 in assay [10]. For the same molecule, the z-score in [2] is -0.744.

In the case of `O=C1OCCC=C[C@H]2OC34C=CCN(c5ccc6ccccc6c5)C(=O)[C@H]3N(CCO)C(=O)[C@@H]4C12` (stereo not given in full), the composite z-score in [1] was -0.988; in assay [3], -0.277; in assay [4], -0.237; in assay [5] it was -0.419; in assay [6], -0.219; in assay [7] it was -0.383. Further, the composite z-score in assay [8] is -0.453; in assay [9], 0.468; in assay [10], 0.0797. In addition, the z-score in assay [2] was -0.07.

With `CC(C)(C)OC(=O)CC[C@]1(C(=O)NCC(O)CO)N=C(c2ccc(OCCCO)cc2)O[C@H]1c1ccccc1N=[N+]=[N-]` (stereo not given in full), the composite z-score was 0.438 in [1]; 0.0607 in assay [3]; 1.28 in assay [4]; 0.434 in assay [5]; 0.0775 in assay [6]; -0.221 in [7]. Further, the composite z-score in assay [8] came out at 1.36; in [9], 2.06; in [10], 0.931. The molecule further gave a z-score in assay [2] of 1.18.

In the case of `CC(C)NC(=O)[C@@H]1c2ccccc2C(=O)N(Cc2ccccc2C(F)(F)F)[C@H]1c1ccc(CO)cc1`, the composite z-score in [1] is 0.464; in assay [3], -1.27; in assay [4] it was -0.588; in assay [5], -0.721; in assay [6], 0.4; in assay [7], 0.0649. The composite z-score in [8] is -1.04; in assay [9], 0.0048; in [10], -0.198. Further, in [2], the z-score was -0.692.

In the case of `CCOC(=O)C[C@H]1[C@H](OC(=O)c2ccccc2-c2ccccc2)[C@@H](NC(=O)c2ccc3ccccc3c2)c2cc(OCCCO)ccc2N1C(=O)Cc1ccc(OC)cc1`, the composite z-score was -0.201 in assay [1]; 0.23 in [3]; 0.115 in assay [4]; 0.0612 in assay [5]; -0.0643 in assay [6]; 0.112 in assay [7]. The composite z-score in assay [8] was 0.257; in [9], -0.0261; in assay [10], 0.264. The z-score in assay [2] is -1.6.

Turning to `CN1C(=O)C2C(C1=O)C1C=C(CCCO)C2C(C2CC2)N1Cc1cccc(OC(F)(F)F)c1` (stereo not given), the composite z-score in assay [1] was 1.4; in assay [3] it was -0.306; in assay [4], 0.807; in [5], 0.951; in assay [6] it was -0.0944; in assay [7] it was -0.0709. The composite z-score was -0.0964 in [8], 1.56 in [9] and 0.786 in [10]. Further, in assay [2], the z-score is -1.4.

Regarding `C=C1C(=O)C=C2CN(C(=O)c3ccccc3)[C@@](Cc3ccc(OC)cc3)(C(=O)OC)[C@@H]12`, the composite z-score in [1] is 1.43; in assay [3] it was -0.135; in [4], 2.16; in assay [5], 0.311; in assay [6], 0.164; in assay [7], 0.232. For the same molecule, the composite z-score stood at 2.04 in [8], 1.04 in assay [9] and 1.2 in [10]. The z-score in assay [2] was -2.72.

For the molecule `C=C(CCCC)C(=O)CC[C@@H](OC(=O)c1ccccc1-c1ccccc1C(=O)O)c1ccccc1OCCO`, the composite z-score in assay [1] is 1.19; in [3], 0.0268; in assay [4], 0.525; in assay [5] it was -0.954; in [6], -0.096; in assay [7], -0.0904. Besides, the composite z-score in assay [8] is -0.147; in assay [9], 2.43; in assay [10] it was 0.16. For the same molecule, the z-score in [2] was -2.84.
